Y pestis TopoI: Yersinia pestis topoisomerase I inhibitors, primary screen, biochemical, cleavage product accumulation, plate reader, single point. actives 0.064% (n = 360,000). DNA topoisomerase I (Yersinia pestis CO92). Y. pestis Topo-I cleavage product accumulation. AID 504884, 2011. activity, % at 10 µM; in the data active = activity above about 50%, passing the limit was not always enough
TcdB GH inh: TcdB glycohydrolase inhibitors, primary screen, biochemical, single point, plate reader; TcdB glycohydrolase enzymatic assay; inhibition, % at 9.99 µM; actives 0.24% (n = 350,000); Toxin B (Clostridioides difficile), P18177; in the data active = inhibition above about 10%
Vc quorum ag: inducers of Vibrio cholerae quorum light production without autoinducers, primary screen, BH1578 luxS cqsA deficient, single point | V. cholerae BH1578 lux reporter, luminescence, 6 h | activation, % at 18.7 µM | actives 0.16% (n = 350,000) | AID 588436, 2011; in the data active = activation mostly above about 9.7%, no sharp cut-off
DUSP3 inh: VHR1 phosphatase inhibitors, primary screen, biochemical, absorbance, uHTS | Dual specificity protein phosphatase 3 (Homo sapiens), P51452 | recombinant VHR phosphatase, pNPP absorbance | inhibition, % at 13.3 µM | actives 0.52% (n = 290,000) | AID 1654, 2009; in the data active = inhibition above about 50%
BioA inh: M. tuberculosis BioA enzyme inhibitors, primary screen, biochemical, plate reader, single point, HTS; 7,8-diaminopelargonic acid synthase BioA (Mycobacterium tuberculosis); purified M. tuberculosis BioA enzyme; inhibition, % at 9.99 µM; actives 0.096% (n = 360,000); AID 602481, 2012; in the data active = inhibition above about 40%
Active calls of the source: *; i = inactive; nt = no result shown. Hits are enriched below; roughly 0.73% of the tested compounds scored in any of these assays.

SMILES	Y pestis TopoI	TcdB GH inh	Vc quorum ag	DUSP3 inh	BioA inh
COc1cc(/C=C/C(=O)OCC(=O)c2ccc[nH]2)ccc1O	6.6	14.7*	3.3	nt	0.5
O=C(COc1cccc2c1CCN(Cc1ccccc1F)C2=O)N1CCCCC1	13.6	1.1	-1.3	51.8*	nt
COC(=O)C1=C(c2ccc(F)cc2OCc2ccccc2)C[C@@H]2CC[C@H]1N2C(=O)N1CCCC1	13.2	10.3*	-0.4	nt	1.2
CS(=O)(=O)Nc1ccc2c(c1)[C@@H]1C[C@@H](CC(=O)NC3CCCCC3)O[C@H](CO)[C@@H]1O2	nt	-1.0	nt	nt	-2.6
COc1ccc(OC)c(N(CC(=O)NCCSc2ccccc2)S(C)(=O)=O)c1	-3.1	nt	i	50.5*	0.0
CCCNC(=O)Nc1ccc2c(c1)OC[C@H](C)N(Cc1cccnc1)C[C@H](C)[C@@H](OC)CN(C)C2=O	nt	-0.1	nt	nt	nt
CCC(=O)N1CC2(C1)[C@H](c1ccc(-c3ccccc3)cc1)[C@H](CO)N2S(C)(=O)=O	nt	0.0	nt	nt	nt
CO[C@@H]1CN(C)C(=O)c2ccc(NC(=O)NC(C)C)cc2OC[C@@H](C)N(CCC(F)(F)F)C[C@@H]1C	nt	0.9	nt	nt	0.9
COc1cc2c(cc1OC)C(C)N(C(=O)c1ccc(C)o1)CC2 (stereo not drawn)	-2.2	1.4	-0.4	2.4	nt
O=C(CCN1CCCCC1)NCC[C@H]1CC[C@H](NS(=O)(=O)c2cccc(F)c2)[C@H](CO)O1	nt	-0.4	nt	nt	-4.8
CN1c2ccc(-c3ccccc3)cc2[C@@H]2[C@@H](CCN2C(=O)Cc2cccnc2)[C@H]1CO	nt	-0.6	nt	nt	nt
Cn1c2ccccc2c2nnc(SCc3nnc(-c4ccccc4)o3)nc21	nt	nt	nt	34.9	nt
C/C(=N\NS(C)(=O)=O)c1ccccc1	-4.0	nt	16.7*	21.3	-0.3
Cc1cccc(N2CCN(S(=O)(=O)c3ccc4c(c3)CCN4C(=O)CCC(=O)O)CC2C)c1 (stereo not drawn)	8.9	0.3	-0.2	54.5*	-1.8
CC(C)NC(=O)Nc1ccc2c(c1)C(=O)N([C@H](C)CO)C[C@H](C)[C@H](CN(C)C(=O)c1ccncc1)OCCCC[C@H](C)O2	nt	-0.1	nt	nt	-1.1
Cc1ccccc1NC(=O)C(C)SCc1ccccc1 (stereo not drawn)	-2.9	3.1	-0.2	52.0*	1.0
C=CCn1c(SCC(=O)N2CC(=O)Nc3ccccc32)nc2scc(-c3ccccc3)c2c1=O	29.0	16.2*	0.4	6.8	0.0
O=C(CN1CCN(c2ccccn2)CC1)Nc1cc(F)ccc1F	1.7	1.2	-5.6	nt	6.5
CC1CCC/C(=N\NC(=O)COc2ccc(Cl)cc2Cl)C1 (stereo not drawn)	28.3	nt	-12.5	22.8	-1.6
CNC(=O)C[C@@H]1CC[C@H]2[C@H](COc3ccc(NS(=O)(=O)c4ccccc4C)cc3C(=O)N2C)O1	nt	11.5*	nt	nt	0.8
Cc1ccc(/C=N/Nc2ccnc3cc(Cl)ccc23)c(C)c1	-11.9	1.1	i	87.0*	-1.0
N/C(=N\OC(=O)c1ccccc1Br)c1cccc([N+](=O)[O-])c1	5.1	0.9	0.6	26.3	2.5
COc1cc(/C=N/N2CCCCC2)cc([N+](=O)[O-])c1O	5.3	-101.0	i	59.6*	0.0
C[C@H](CO)N1C[C@H](C)[C@@H](CN(C)C(=O)Nc2ccc3c(c2)OCO3)Oc2ccc(NC(=O)Cc3ccccc3)cc2CC1=O	nt	0.3	nt	nt	2.2
O=C(C1CC1)N1CCN(c2ccc(O)cc2)CC1	0.6	0.5	i	56.2*	2.2
SMILES	Y pestis TopoI	TcdB GH inh	Vc quorum ag	DUSP3 inh	BioA inh
COc1ccc(/C=C2\SC(=S)N(CCC(=O)N(CCO)Cc3ccccc3)C2=O)cc1OC	2.5	-0.4	i	57.3*	-1.3
C=CCNC(=S)NNC(=O)c1ccc(Br)cc1	3.0	nt	-0.3	22.7	nt
OCCN(CC(O)Cn1ccc2ccccc21)CC(O)Cn1ccc2ccccc21 (stereo not drawn)	4.1	nt	-0.4	50.8*	nt
CCCNC(=O)C[C@H]1CC[C@@H]2[C@H](COC[C@H](O)CN2C(=O)c2ccc(F)cc2)O1	nt	0.1	nt	nt	-1.6
O=C(NCC[C@H]1CC[C@H](NS(=O)(=O)c2ccc(Cl)cc2)[C@@H](CO)O1)Nc1ccc(F)cc1	nt	1.2	nt	nt	nt
CCC(=O)N[C@H]1C=C[C@@H](CC(=O)OC)O[C@@H]1CO	nt	-0.5	nt	nt	1.5
CCn1c(=O)n(CC)c2cc(N3CCCC3)c(NC(=O)c3cccc(OC)c3)cc21	15.3	0.2	i	75.6	29.2
CCC(=O)c1ccc(OCC(=O)O)cc1	-1.3	nt	-2.1	-18.5	nt
CCCC(=O)N1CCC2(CC1)CN(C(=O)Nc1c(C)noc1C)[C@@H](CO)c1c2c2ccc(OC)cc2n1C	nt	-1.7	nt	nt	nt
NNC(=O)CCc1nc2ccc(O)cc2[nH]1	0.9	13.7*	-0.3	33.6	1.3
CCOC(=O)Cn1c2ccccc2c2nc3ccccc3nc21	1.0	nt	-0.3	14.2	-0.5
Cc1ccc(O)c(CN(C)Cc2cc(C)ccc2O)c1	-11.0	-4.7	i	nt	-0.2
C[C@H]1CN([C@@H](C)CO)C(=O)CCCn2cc(nn2)CO[C@H]1CN(C)Cc1ccc(O)cc1	nt	1.0	nt	nt	-0.4
Cc1nc(NC(=O)CN2CCN(c3ccccc3F)CC2)sc1C(=O)N(C)C	-1.6	0.3	-0.7	57.0*	-1.4
C[C@@H]1CCCCO[C@@H](CN(C)S(=O)(=O)c2cn(C)cn2)[C@@H](C)CN([C@@H](C)CO)C(=O)c2cc(NS(=O)(=O)c3ccc(Cl)cc3)ccc2O1	nt	0.7	nt	nt	-1.3
N#C/C(=C\c1ccc(N2CCOCC2)o1)c1ccccc1	-5.9	0.9	-3.5	-7.8	-1.0
O=C(COc1ccc2cc(Br)ccc2c1Br)N1CCOCC1	53.1*	-0.5	-0.1	-5.6	1.3
C/C(=N/NC(=O)c1nnn(-c2nonc2N)c1COc1ccccc1)c1ccccc1Cl	-3.7	0.0	0.5	57.0*	2.4
OC(COC1CCCCC1)CN1CCCCC1 (stereo not drawn)	-4.2	-1.5	-0.4	56.3*	-2.5
Cc1nn(C)c(C)c1CCC(=O)N1CCCC(C(=O)c2cccc(OC(C)C)c2)C1 (stereo not drawn)	22.7	1.2	i	51.3*	1.0
S=c1[nH]c2ccc3ccccc3c2[nH]1	4.0	nt	0.8	53.0*	nt
C(=N\Nc1ncnc2sc3c(c12)CCC3)/c1ccncc1	-3.7	nt	-1.9	50.2*	0.6
CCOC(=O)Cn1c(C(F)(F)F)nc2nc(Cl)c(Cl)nc21	0.9	11.7*	1.9	nt	nt
CC(=NO)C1CCC2C3CCC4=CC(=NO)CCC4(C)C3C(O)CC12C (stereo not drawn)	14.5	2.2	16.7*	nt	-0.4
